Article PMC8384837, “Expanding the binding specificity for RNA recognition by a PUF domain”

Columns and labels:
Experiment in all cases: yeast three-hybrid, YBZ-1, SC-Leu-His + 0.5 mM 3-AT, 4 days
Details in all cases: tags: N-Gal4 AD-HA kept; label: inside an RPR1-promoter hybrid RNA with tandem MS2 sites; ssRNA
PUM1 PUF domain R1-KGS = PUM1 PUF domain R1-KGS (Homo sapiens, UniProt Q14671 828-1176, S863K;R864G;Q867S)
Method in brief: (§1)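 The interaction score is the logarithmic change in variant frequency from input to selection. It uses log2, with a pseudocount of 1 for absent variants, and frequencies came from PCR-amplified, Illumina-sequenced repeat regions. The libraries were Pumilio-1 PUF domains randomized at the three base-contacting residues per repeat, co-expressed with matching RNA elements in strain YBZ-1 (LexA–MS2 coat fusion, HIS3 reporter). Plating lasted four days on SC-Leu (input) or SC-Leu-His + 0.5 mM 3-AT (selection).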

PUM1 PUF domain R4-ACG = PUM1 PUF domain R4-ACG (Homo sapiens, UniProt Q14671 828-1176, N971A;H972C;Q975G)
Method in brief: as §1

PUM1 PUF domain R8-RFT = PUM1 PUF domain R8-RFT (Homo sapiens, UniProt Q14671 828-1176, N1122R;Y1123F;Q1126T)
Method in brief: as §1

PUM1 PUF domain R8-HWG = PUM1 PUF domain R8-HWG (Homo sapiens, UniProt Q14671 828-1176, N1122H;Y1123W;Q1126G)
Method in brief: as §1

PUM1 PUF domain R4-GRA = PUM1 PUF domain R4-GRA (Homo sapiens, UniProt Q14671 828-1176, N971G;H972R;Q975A)
Method in brief: as §1

PUM1 PUF domain R8-YHR = PUM1 PUF domain R8-YHR (Homo sapiens, UniProt Q14671 828-1176, N1122Y;Y1123H;Q1126R)
Method in brief: as §1

PUM1 PUF domain R5-GGR = PUM1 PUF domain R5-GGR (Homo sapiens, UniProt Q14671 828-1176, C1007G;R1008G;Q1011R)
Method in brief: as §1

PUM1 PUF domain R5-RHF = PUM1 PUF domain R5-RHF (Homo sapiens, UniProt Q14671 828-1176, C1007R;R1008H;Q1011F)
Method in brief: as §1

PUM1 PUF domain R2-RVE = PUM1 PUF domain R2-RVE (Homo sapiens, UniProt Q14671 828-1176, N899R;Y900V;Q903E)
Method in brief: as §1

PUM1 PUF domain R4-PFN = PUM1 PUF domain R4-PFN (Homo sapiens, UniProt Q14671 828-1176, N971P;H972F;Q975N)
Method in brief: as §1

PUM1 PUF domain R4-GRA, sequence (Q14671 828-1176 N971G/H972R/Q975A): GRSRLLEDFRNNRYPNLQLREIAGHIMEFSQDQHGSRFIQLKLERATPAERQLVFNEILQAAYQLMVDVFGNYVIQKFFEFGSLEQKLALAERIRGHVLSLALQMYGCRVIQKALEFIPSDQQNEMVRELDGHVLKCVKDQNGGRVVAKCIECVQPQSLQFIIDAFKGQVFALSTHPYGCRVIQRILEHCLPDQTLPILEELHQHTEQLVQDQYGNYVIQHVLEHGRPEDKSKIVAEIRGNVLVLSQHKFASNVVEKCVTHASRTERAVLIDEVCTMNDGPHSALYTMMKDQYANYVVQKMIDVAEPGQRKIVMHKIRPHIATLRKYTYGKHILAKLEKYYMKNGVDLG
PUM1 PUF domain R4-ACG, sequence (Q14671 828-1176 N971A/H972C/Q975G): as the sequence (Q14671 828-1176 N971G/H972R/Q975A) above, with G144A, R145C, A148G counted along it
PUM1 PUF domain R1-KGS, sequence (Q14671 828-1176 S863K/R864G/Q867S): as the sequence (Q14671 828-1176 N971G/H972R/Q975A) above, with S36K, R37G, Q40S, G144N, R145H, A148Q counted along it
PUM1 PUF domain R5-RHF, sequence (Q14671 828-1176 C1007R/R1008H/Q1011F): as the sequence (Q14671 828-1176 N971G/H972R/Q975A) above, with G144N, R145H, A148Q, C180R, R181H, Q184F counted along it
PUM1 PUF domain R5-GGR, sequence (Q14671 828-1176 C1007G/R1008G/Q1011R): as the sequence (Q14671 828-1176 N971G/H972R/Q975A) above, with G144N, R145H, A148Q, C180G, R181G, Q184R counted along it
PUM1 PUF domain R8-RFT, sequence (Q14671 828-1176 N1122R/Y1123F/Q1126T): as the sequence (Q14671 828-1176 N971G/H972R/Q975A) above, with G144N, R145H, A148Q, N295R, Y296F, Q299T counted along it
PUM1 PUF domain R8-HWG, sequence (Q14671 828-1176 N1122H/Y1123W/Q1126G): as the sequence (Q14671 828-1176 N971G/H972R/Q975A) above, with G144N, R145H, A148Q, N295H, Y296W, Q299G counted along it
PUM1 PUF domain R2-RVE, sequence (Q14671 828-1176 N899R/Y900V/Q903E): as the sequence (Q14671 828-1176 N971G/H972R/Q975A) above, with N72R, Y73V, Q76E, G144N, R145H, A148Q counted along it
PUM1 PUF domain R8-YHR, sequence (Q14671 828-1176 N1122Y/Y1123H/Q1126R): as the sequence (Q14671 828-1176 N971G/H972R/Q975A) above, with G144N, R145H, A148Q, N295Y, Y296H, Q299R counted along it
PUM1 PUF domain R4-PFN, sequence (Q14671 828-1176 N971P/H972F/Q975N): as the sequence (Q14671 828-1176 N971G/H972R/Q975A) above, with G144P, R145F, A148N counted along it

With “GGCUAGAACUAGUGGAUCCCCCGGCGCCCGGCGGCUCGAGCCCGGGUAAGUGUAAAUUGUCUGCAUGCCGCCGGGCGCCAUGCCUGCAGGUCGACUCUAGAAAACAUG” the binding signal (PUM1 PUF domain R1-KGS) was 4.48 log2 enrichment (interaction score).
With “GGCUAGAACUAGUGGAUCCCCCGGCGCCCGGCGGCUCGAGCCCGGGUAAGUGUAAAUAGUCUGCAUGCCGCCGGGCGCCAUGCCUGCAGGUCGACUCUAGAAAACAUG” the binding signal (PUM1 PUF domain R4-ACG) was 3.13 log2 enrichment (interaction score), the binding signal (PUM1 PUF domain R8-RFT) was 4.66 log2 enrichment (interaction score) and the binding signal (PUM1 PUF domain R8-HWG) was 4.47 log2 enrichment (interaction score). For the same sequence, the binding signal (PUM1 PUF domain R4-GRA) was 4.39 log2 enrichment (interaction score).
For “GGCUAGAACUAGUGGAUCCCCCGGCGCCCGGCGGCUCGAGCCCGGGUAAGCGUAAAUAGUCUGCAUGCCGCCGGGCGCCAUGCCUGCAGGUCGACUCUAGAAAACAUG”, the binding signal (PUM1 PUF domain R8-RFT) was 5.64 log2 enrichment (interaction score), the binding signal (PUM1 PUF domain R8-HWG) was 4.11 log2 enrichment (interaction score) and the binding signal (PUM1 PUF domain R8-YHR) was 3.34 log2 enrichment (interaction score).
In the case of “GGCUAGAACUAGUGGAUCCCCCGGCGCCCGGCGGCUCGAGCCCGGGUAAGUGUAAAUCGUCUGCAUGCCGCCGGGCGCCAUGCCUGCAGGUCGACUCUAGAAAACAUG”, the binding signal (PUM1 PUF domain R1-KGS) is reported as 5.23 log2 enrichment (interaction score).
For “GGCUAGAACUAGUGGAUCCCCCGGCGCCCGGCGGCUCGAGCCCGGGUAAGUGUUAAUAGUCUGCAUGCCGCCGGGCGCCAUGCCUGCAGGUCGACUCUAGAAAACAUG”, the binding signal (PUM1 PUF domain R5-GGR) was 1.88 log2 enrichment (interaction score) and the binding signal (PUM1 PUF domain R5-RHF) was 3.71 log2 enrichment (interaction score).
With “GGCUAGAACUAGUGGAUCCCCCGGCGCCCGGCGGCUCGAGCCCGGGUAAGUGUAAAGAGUCUGCAUGCCGCCGGGCGCCAUGCCUGCAGGUCGACUCUAGAAAACAUG” the binding signal (PUM1 PUF domain R2-RVE) was 2.9 log2 enrichment (interaction score).
With “GGCUAGAACUAGUGGAUCCCCCGGCGCCCGGCGGCUCGAGCCCGGGUAAGUGUAUAUAGUCUGCAUGCCGCCGGGCGCCAUGCCUGCAGGUCGACUCUAGAAAACAUG” the binding signal (PUM1 PUF domain R4-ACG) was 0.66 log2 enrichment (interaction score), the binding signal (PUM1 PUF domain R4-PFN) was 6.39 log2 enrichment (interaction score) and the binding signal (PUM1 PUF domain R4-GRA) was 2.46 log2 enrichment (interaction score).
“GGCUAGAACUAGUGGAUCCCCCGGCGCCCGGCGGCUCGAGCCCGGGUAAGUGUACAUAGUCUGCAUGCCGCCGGGCGCCAUGCCUGCAGGUCGACUCUAGAAAACAUG” was tested, and the binding signal (PUM1 PUF domain R4-ACG) was 1.1 log2 enrichment (interaction score) and the binding signal (PUM1 PUF domain R4-GRA) was 1.92 log2 enrichment (interaction score).
“GGCUAGAACUAGUGGAUCCCCCGGCGCCCGGCGGCUCGAGCCCGGGUAAGUGUCAAUAGUCUGCAUGCCGCCGGGCGCCAUGCCUGCAGGUCGACUCUAGAAAACAUG” was tested, and the binding signal (PUM1 PUF domain R5-GGR) was 4.92 log2 enrichment (interaction score) and the binding signal (PUM1 PUF domain R5-RHF) was 2.99 log2 enrichment (interaction score).
